Screening results (PubChem BioAssay)
A selection follows.
aSyn 5UTR act – Activators via SNCA 5'UTR binding, MLPCN; activity score, % (tested at 7.5 µM), hits read low; alpha-synuclein 5'UTR reporter, activators screen; AID 1814; 300,000 tested, 7.1% active; in the data active means activity score below about -60%
* = called active by the depositor.

SMILES | aSyn 5UTR act
COc1cccc(Nc2ccc(C(=O)O)cc2N)c1 | -118*
O=C1CCC/C(=N/NC(=O)c2sc3ccccc3c2Cl)C1 | -90*
CC(=NC1CCCC1)c1c(C)[nH]n(-c2nc3ccccc3s2)c1=O | 94
CCOC(=O)C1CCN(S(=O)(=O)c2c(Cl)ccc3nonc23)CC1 | -309*
Cc1ccc(-c2noc(-c3ccno3)n2)cc1 | -126*
CSc1nnc(-c2cc(-c3ccc(C)cc3)nc3ccccc23)o1 | 57
Cc1ccc(NC(=O)c2cccc(S(C)(=O)=O)c2)cc1 | -83*
COc1ccc(OC)c2c1sc(=NC(=O)C1COc3ccccc3O1)n2C (stereo not drawn) | -128*
Cc1cc(C)nc(NC(=O)/C=C/c2ccc(Cl)cc2Cl)c1 | -129*
Cc1cc(C)n(CCC(=O)N/N=C/c2c(O)ccc3ccccc23)n1 | 73
c1ccc(COc2ccc(OCCCN3CCCC3)cc2)cc1 | 55
Cc1ccc2cc(CCNC(=O)c3ccco3)c(=O)[nH]c2c1C | -138*
CCCC[n+]1ccn(C2=C([O-])c3ccccc3C(=O)/C2=N\S(=O)(=O)c2ccc(Cl)cc2)c1 | 66
O=C(CN1CCOCC1)N/N=C/C(Br)=C\c1ccccc1 | -76*
Cc1ccc(-n2c(C)cc(C(=O)COC(=O)c3ccc[nH]c3=O)c2C)cc1 | -122*
Cc1ccnc(NS(=O)(=O)c2ccc(NC(=O)COc3ccccc3)cc2)n1 | 68
COc1ccc(-c2ncc3ccccn23)cc1 | -142*
Cc1nc2c(sc3nc4c(cc32)COC(C)(C)C4)c(=O)n1Cc1ccccc1 | -109*
C/C(CC(=O)Nc1cc(C)ccn1)=N\NC(=O)COc1cccc(C)c1 | -110*
O=C(CCl)NN1C(=O)NC(c2ccccc2)(c2ccccc2)C1=O | -86*
CCCNC(=O)c1ccc2c(=O)c(O)c(-c3cccc(Br)c3)[nH]c2c1 | 84
COc1ccc(CCNc2ncnc3sc(C)cc23)cc1OC | 77
COc1ccccc1NC(=O)c1sc(Cl)nc1C | -69*
O=C(NCCc1ccccc1)c1ccccc1NC(=O)C1CCCCC1C(=O)O (stereo not drawn) | -146*
NC(=S)N/N=C/c1ccc2c(c1)OCCO2 | -76*
SMILES | aSyn 5UTR act
Cc1ccc(N=Cc2c(O)ccc3ccccc23)cc1F | -111*
CCNC(=O)c1sc(-c2ccccc2)nc1C | -66*
Cc1ccc(Nc2ncnc3sc(C)c(C)c23)cc1 | -182*
COc1ccc(/C=N/NC2=NCCCCC2)cc1 | -86*
O=C(Nc1cccc2cccnc12)c1ccc(Cl)cc1 | -76*
COc1ccc(NC(=O)c2ccc(C)cc2Cl)c([N+](=O)[O-])c1 | -131*
CCn1c(SCc2nc3ccccc3s2)nnc1-c1cccs1 | -160*
COc1cccc(N2CCN(c3ncccn3)CC2)c1 | -104*
Clc1nc(-c2ccccc2)ncc1Oc1ccccc1 | -64*
COc1cccc(NC(=O)c2ccc(-c3ccccc3[N+](=O)[O-])o2)c1 | -100*
CCN(CC)CCOc1c(Br)ccc2c1sc1nc3n(c(=O)c12)CCC3 | -111*
OCCN(/C=N/c1nc(-c2ccc(Br)cc2)cs1)CCO | -93*
OC(COc1ccc(OCc2ccccc2)cc1)CN1CCCCC1 (stereo not drawn) | -73*
Cc1ccsc1/C=N/N1CCN(c2ccccn2)CC1 | -94*
S=C(Nc1ccc(Cl)cc1)c1nc2ccccc2s1 | -127*
COc1cc2c(cc1NC(=O)C(C)OC(=O)c1ccc(S(=O)(=O)Nc3ccccc3Cl)cc1)oc1ccccc12 (stereo not drawn) | -116*
Cc1ccc(Cn2ccc(C3CC3)n2)cc1 | -101*
O=C(Nc1nc2c(s1)COc1ccccc1-2)c1cccs1 | -104*
CCN1/C(=C/C=C/c2oc3ccc4ccccc4c3[n+]2CC)Oc2ccc3ccccc3c21 | 92
COc1cccc2sc(Nc3nnc(-c4ccccc4Cl)o3)nc12 | 66
CC1CCCC(C)N1C(=O)C1CC(c2ccc(F)cc2)=NO1 (stereo not drawn) | -84*
O=C(NC(=S)Nc1ccc(Cl)cn1)C12CC3CC(CC(C3)C1)C2 | -162*
CCOC(=O)c1sc(NC(=S)NC(=O)CC(C)C)cc1C | -102*
COc1ccc(/C(N)=N/OC(=O)CC2CCCCC2)cc1 | -111*
COc1cc(/C=C/[N+](=O)[O-])ccc1OC(=O)/C=C/c1ccc(F)cc1 | -72*
SMILES | aSyn 5UTR act
Cc1ccc(Nc2nc(Nc3ccc(C)cc3)nc(SC3=NCCS3)n2)cc1 | -95*
C[C@@H](CO)NC(=O)c1ccc2c3n(nc2c1)-c1ccc(Cl)cc1CO3 | -192*
CCOC(=O)c1csc(NC(=O)c2cc(=O)c3ccccc3o2)n1 | -69*
S=C1c2ccccc2CN1c1ccccc1 | -64*
O=C(CSc1nc2ccccc2n1S(=O)(=O)c1ccccc1)N1CCCCC1 | -100*
CC(C)CCn1cnc2c(cnn2-c2ccc(F)cc2)c1=O | -83*
CC1(C)CN=c2s/c(=C\c3ccc(Cl)cc3)c(=O)n2C1 | -111*
Cc1[nH]c(N=Nc2ccccc2)nc1N=Nc1ccccc1 | 63
O=C(CSc1nnc(NC2CCCCC2)s1)Nc1ccc2c(c1)C(=O)c1ccccc1C2=O | -121*
O=C(N/N=C1\CCc2ccccc21)c1ccncc1 | -160*
Cc1ccnc(NC(=O)c2ccc(S(=O)(=O)N3CCC(C)CC3)cc2)c1 | -118*
N/C(=N\OC(=O)C12CC3CC(CC(C3)C1)C2)c1ccccn1 | -110*
CC(C)NC(=O)c1cc(-c2ccc(Br)cc2)on1 | -124*
O=C(NCc1ccccn1)c1cc(-c2ccccc2)on1 | -79*
S=C(Nc1ccccc1Cl)N1CCC(c2ccccc2)C1 (stereo not drawn) | -120*
c1ccc(-c2csc(N3CCCCCC3)n2)cc1 | -139*
COc1ccc(Nc2cc(C)c3ccc(O)cc3n2)cc1 | -138*
COc1cccc(NS(=O)(=O)NC(=O)c2c[nH]c3ccccc23)c1 | -63*
COc1cc(/C=N/Nc2nc3ccccc3[nH]2)ccc1O | -270*
O=c1[nH]c(-c2cccnc2)nc2sc(-c3ccccc3)cc12 | -119*
N/C(COc1ncn(-c2ccccc2)n1)=N\S(=O)(=O)c1ccccc1 | 18
O=C(Nc1ccc(N2CCCC2)cc1)c1cccc(Cl)c1Cl | -100*
C/C(NC(=O)c1ccccc1)=C1/C(=O)CC2C1C2(C)C (stereo not drawn) | -99*
CCOC(=O)c1csc(NC(=O)C2CCCCC2)n1 | -103*
Cc1ccc(S(=O)(=O)c2nc(S(=O)(=O)c3ccc(C)cc3)c(N3CCN(CCO)CC3)s2)cc1 | -64*
SMILES | aSyn 5UTR act
O=C(N/N=C/C(Cl)=C/c1ccccc1)c1ccco1 | -158*
CC1CC(=O)NN=C1c1ccc(NCCO)c([N+](=O)[O-])c1 (stereo not drawn) | 76
CCCc1ccc(Oc2cc(Cl)nc(N)n2)cc1 | -149*
O=[N+]([O-])c1cc(CN2CCN(c3ccccc3)CC2)c(O)c2ncccc12 | 82
C=C(C)CNC(=S)N/N=C/c1ccc(N2CCOCC2)cc1 | -64*
CC1Cc2ccccc2N1C(=O)COc1ccc2c(c1)OCO2 (stereo not drawn) | -91*
COc1ccc(C(=O)N2CCN(Cc3ccc4c(c3)OCO4)CC2)cc1[N+](=O)[O-] | 46
CCNC(=O)NC(=O)COC(=O)c1ccccc1SCC(=O)NC(=O)NCC | -122*
CCCc1cc(N2CCOCC2)n2ncc(-c3ccccc3)c2n1 | -67*
